Compound activity as filed in PubChem BioAssay.
KKLEB cytotox: cytotoxicity in KKLEB CF airway cells, primary screen, cytotoxicity control for CF NF-kB inhibitor project, cell-based, uHTS, fluorescence assay plates; KKLEB CF airway cells viability, ATPlite luminescence, overnight; active compounds read low; cells stimulated with P. aeruginosa culture filtrate; activity change (cytotoxicity), % at 5 µM; actives 0.36% (n = 360,000);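 active means corrected activity change at or below -50% at 5 µM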
TRPM1 prom inh: inhibitors of MITF-dependent TRPM1 promoter reporter, primary screen, cell-based, SK-MEL-5, single point, luciferase. SK-MEL-5 TRPM1 promoter luciferase, 24 h. inhibition, % at 12.5 µM. actives 0.83% (n = 330,000). AID 488899, 2010;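 active means mean inhibition across replicates of 60% or more, whatever share of single replicates reaches that level; inconclusive means some that reach 60%, reason not given; inactive means mean inhibition across replicates below 60%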
HIF-2a block: HIF-2a reporter inhibitors, primary screen, luminescence, 786-0 RCC cells | 786-0 RCC cells HIF-2a reporter, luciferase luminescence, overnight | inhibition, % at 18.8 µM | actives 0.72% (n = 360,000) | AID 624352, 2012;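 active means inhibition of the luminescence signal of 40% or more relative to plate controls, in a single-dose primary screen at 18.75 µM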
Peg3 prom inh: Peg3 promoter-driven luciferase inhibitors, primary screen, cell-based, HeLa, luciferase luminescence; HeLa PEG-Prom luciferase reporter, overnight; inhibition, % at 20 µM; actives 1.7% (n = 360,000); AID 588405, 2011;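 active means inhibition of at least 50% at 20 µM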
CF NFkB block: inhibitors of PAF-induced NF-kB signaling, primary screen, cell-based, GFP fluorescence, uHTS; inhibition, % at 5 µM; actives 0.86% (n = 360,000); AID 588850, 2011; KKLEB NF-kB-GFP reporter, GFP fluorescence overnight;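 active means at least 50% inhibition at 5 µM, scaled per plate between neutral and stimulator controls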;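 further: PAF is a Pseudomonas aeruginosa culture filtrate used as stimulus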
LMP1 NFkB inh: EBV LMP1-driven NF-kappaB luciferase reporter inhibitors, primary screen, cell-based, luminescence, single point; actives 0.69% (n = 350,000); inhibition, % at 12.5 µM; AID 504558, 2011; LMP1-induced NF-kappaB luciferase reporter cells; in the data active means inhibition above about 41%; inconclusive means no clear call, values can overlap the other calls
Mdm2-MdmX confirm: retested Mdm2-MdmX interaction blockers, confirmation, cell-based, luminescence, single concentration, set 2; shares compounds with HIF-2a block; SaOS-2 split-luciferase Mdm2/MdmX complementation; inhibition, % at 8 µM; actives 99% (n = 740);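 active means mean inhibition of the luminescence signal across two replicates at or above 26 percent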
Target sequence (O15151 whole entry, looked up): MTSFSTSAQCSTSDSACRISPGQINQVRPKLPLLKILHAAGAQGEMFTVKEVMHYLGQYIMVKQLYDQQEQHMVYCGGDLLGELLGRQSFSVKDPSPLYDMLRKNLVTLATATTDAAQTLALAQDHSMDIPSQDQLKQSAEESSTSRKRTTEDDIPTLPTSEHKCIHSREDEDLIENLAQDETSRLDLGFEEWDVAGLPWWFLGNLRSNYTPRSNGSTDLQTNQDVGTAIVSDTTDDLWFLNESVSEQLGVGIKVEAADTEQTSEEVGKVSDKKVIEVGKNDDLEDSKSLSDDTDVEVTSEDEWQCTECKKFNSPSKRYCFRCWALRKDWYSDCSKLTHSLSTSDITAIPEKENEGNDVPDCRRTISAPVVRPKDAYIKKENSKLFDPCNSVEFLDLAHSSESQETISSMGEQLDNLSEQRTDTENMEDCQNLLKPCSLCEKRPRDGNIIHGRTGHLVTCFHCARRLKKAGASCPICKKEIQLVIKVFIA
Target sequence (Q00987 whole entry, looked up): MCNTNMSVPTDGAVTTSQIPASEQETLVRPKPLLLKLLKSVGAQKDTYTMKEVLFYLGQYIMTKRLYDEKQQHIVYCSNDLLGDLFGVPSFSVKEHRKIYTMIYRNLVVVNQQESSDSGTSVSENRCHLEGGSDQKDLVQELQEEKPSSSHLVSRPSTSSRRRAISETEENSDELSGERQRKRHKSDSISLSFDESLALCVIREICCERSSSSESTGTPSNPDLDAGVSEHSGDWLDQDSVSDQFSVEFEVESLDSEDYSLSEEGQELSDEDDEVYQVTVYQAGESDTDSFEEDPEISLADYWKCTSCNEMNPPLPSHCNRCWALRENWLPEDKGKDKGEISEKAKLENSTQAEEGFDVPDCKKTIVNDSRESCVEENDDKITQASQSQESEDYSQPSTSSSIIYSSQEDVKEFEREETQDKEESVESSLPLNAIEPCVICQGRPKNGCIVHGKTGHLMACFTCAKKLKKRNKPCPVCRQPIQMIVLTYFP
HIF-2a conf: HIF-2a reporter inhibitor retest, confirmation, luminescence, 786-0 RCC cells; inhibition, % at 18.8 µM; actives 56% (n = 1,800); HIF-2a luciferase reporter luminescence, overnight; shares compounds with HIF-2a block;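 active means mean inhibition across four replicates of at least 40 percent at the single tested concentration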
HIF-1a cs: HIF-1a luciferase reporter signal reduction – MiaPaCa-2 cells, single concentration, counter-screen for HIF-2a inhibitor project, confirmation; shares compounds with HIF-2a block; MiaPaCa-2 HIF-1a luciferase reporter, desferoxamine, overnight; inhibition, % at 18.8 µM; actives 72% (n = 1,800); AID 651589, 2012;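 active means mean inhibition of the reporter signal across four replicates at the single tested dose of 50% or more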
A number is an active result; n = inactive; u = inconclusive; x = no result shown. Sampled rows, rich in hits. Any-hit rate of the full collection: about 3%.

SMILES	KKLEB cytotox	TRPM1 prom inh	HIF-2a block	Peg3 prom inh	CF NFkB block	LMP1 NFkB inh	HIF-2a conf	HIF-1a cs	others
CCC1(C)Cc2c(sc3nnn(CC(=O)Nc4ccc(C)cc4)c(=O)c23)CO1 (configuration not stated)	n	n	n	n	n	n	x	x
O=[N+]([O-])c1cc(S(=O)(=O)C(F)(F)F)ccc1Sc1nc2ccccc2[nH]1	n	96	93	104	50	n	69	106
CC(C)(C)C(=O)NC(=S)NNC(=O)c1sc2ccccc2c1Cl	-65.8	79.6	77.8	78.0	70.7	57.5	n	100.3
O=C(/C=C/c1ccccc1[N+](=O)[O-])N1CCCCC1	n	n	n	n	n	n	x	x
Cc1cc(C)cc(NC(=O)/C=C/c2ccc([N+](=O)[O-])s2)c1	n	n	n	n	n	n	x	x
Cc1ccc(S(=O)(=O)c2ccc([N+](=O)[O-])cn2)cc1	-72.0	90.8	83.3	106.8	96.1	59.5	61.7	64.5	Mdm2-MdmX confirm=103.0
CC(=O)Nc1ccc(NC(=O)c2ccc(-c3ccnn3C)c3ccoc23)cc1	n	x	61.0	n	n	x	85.5	n
c1cncc(Nc2c3ccccc3nc3ccccc23)c1	n	n	n	n	n	n	x	x
O=C(O)CCSCC(=O)c1ccc2c(c1)OCCO2	n	n	57	n	n	n	64	n
COc1ccc(C(C(=O)NC2CCCCC2)N(C(=O)CCl)c2ccc(OC)cc2)cc1 (configuration not stated)	-81.0	81.5	n	101.0	71.6	u	x	x	Mdm2-MdmX confirm=94.6
CC1CCN(Cc2c(C(=O)N/N=C/c3cc(Br)ccc3O)nnn2-c2nonc2N)CC1	n	64.7	n	73.8	n	49.1	x	x	Mdm2-MdmX confirm=91.2
Cc1ccc(-c2nc3c(C)cc(Br)cn3c2Cc2ccsc2)cc1	n	x	n	n	n	x	x	x
CCC(=O)Nc1cccc(C(=O)/C=C/c2ccccc2)c1	n	n	44	102	n	n	n	101
O=C(Nc1cccc(NC(=O)c2ccccc2Cl)c1)c1ccc([N+](=O)[O-])o1	n	77	61	98	78	n	n	104
O=C1c2ccc(Cl)cc2S(=O)(=O)c2cccc(C(=O)N3CCC(Cc4ccccc4)CC3)c21	n	n	50.0	90.8	n	n	n	105.3
CC(C)CNC(=O)C1(C)CCCCCN1Cc1ccccc1-c1ccccc1 (configuration not stated)	n	x	n	n	n	x	x	x
Cn1c(=N)n(CC(=O)c2ccccc2)c2ccccc21	n	x	n	n	n	x	x	x
Cc1ccc(S(=O)(=O)NC(=O)C2(C)CCN2C(=O)CC2CCCC2)cc1 (configuration not stated)	n	x	n	n	n	x	x	x
Cc1ccc(F)c([C@H]2[C@H]3C=CC[C@@H](C)[C@@H]3C(=O)N2Cc2ccccc2)c1	n	n	42.5	n	n	n	n	n
C[C@@H]1CC=C[C@H]2[C@H]1C(=O)N(Cc1ccccc1)[C@H]2c1ccc2ccccc2c1	n	n	44.1	n	n	n	n	51.9
COCCNc1nc(-c2cc(F)ccc2C)c2sc(-c3ccccc3)cc2n1	n	x	n	n	n	x	x	x
Cc1ccc(C(=O)c2cccc(N)c2)cc1C	n	66	84	n	n	n	93	56
CC1=CC(C)(C)Nc2ccc(OC(=O)CN3C(=O)c4cccc5cccc(c45)C3=O)cc21	n	n	73.6	n	n	n	88.7	72.4
COCCNc1ncnc2c1ncn2[C@H]1CN(Cc2ccccc2)C[C@@H](CO)O1	n	x	n	n	n	x	x	x
O=C(CCl)N(C1CCCC1)C1CCS(=O)(=O)C1 (configuration not stated)	n	n	n	n	n	n	x	x	Mdm2-MdmX confirm=101.7
SMILES	KKLEB cytotox	TRPM1 prom inh	HIF-2a block	Peg3 prom inh	CF NFkB block	LMP1 NFkB inh	HIF-2a conf	HIF-1a cs	others
Cc1ccc(S(=O)(=O)N2[C@H](CC(=O)c3ccc(F)cc3)OC[C@@H]2C)cc1	x	x	n	x	x	x	x	x
CS(=O)(=O)N1CCN(c2ccc(NC(=O)c3ccc([N+](=O)[O-])o3)cc2)CC1	-65	75	79	104	84	n	n	57
COc1ccc([C@@H]2CC(=O)[C@@H]3CN(S(=O)(=O)c4ccc(C)cc4)[C@H](c4ccccc4)C[C@@H]3N2S(=O)(=O)c2ccccc2)cc1	n	x	n	n	n	x	x	x
COc1cc(/C=C2/SC(=S)N(CCC(=O)Nc3cccnc3)C2=O)cc(OC)c1OC	n	x	n	n	n	n	x	x
CCOC(=O)[C@]12CCCC=C1N(Cc1ccccc1)C(=O)[C@H](CC(=O)N1CCN(C(=O)C3CC3)CC1)C2	x	x	n	x	x	x	x	x
COc1cc2sc3ccc(C#CC4(O)CCCCC4)cc3c(=O)c2cc1OC	n	n	n	n	n	n	x	x
O=C(CC[C@H]1O[C@@H](n2ccc(=O)[nH]c2=O)[C@H](O)[C@@H]1O)NC1CCN(Cc2ccccc2)C1 (some centres not stated)	n	x	n	n	n	x	x	x
O=C(O)c1c2c(nc3ccccc13)/C(=C/c1ccc(OC(F)F)cc1)CCC2	n	n	n	n	n	n	x	x
COc1ccc(Oc2c(Cl)cnn(-c3ccc(Cl)c(Cl)c3)c2=O)cc1	n	u	83.9	64.7	n	n	n	104.1
COc1ccc(C(=O)/C(=C\c2ccco2)N2C=CC=CC2=C(C#N)C#N)cc1	-87.1	95.6	96.0	104.5	93.7	n	x	x	Mdm2-MdmX confirm=100.2
Cc1cc(NC(=O)CS(=O)c2cn(Cc3cccc(Cl)c3)c3ccccc23)no1 (configuration not stated)	n	x	n	n	n	x	x	x
COc1ccc(C#Cc2ccc3c(c2)O[C@H](CN(C)S(=O)(=O)c2ccccc2F)[C@H](C)CN([C@H](C)CO)S3(=O)=O)cc1	n	x	n	n	n	x	x	x
CC(C)(C)C(=O)N1CCN(c2ccc(NC(=O)c3ccc([N+](=O)[O-])o3)cc2)CC1	n	81	88	97	56	n	n	81
O=C(c1ccccc1)c1c2c(cc3sc4ccccc4[n+]13)-c1cccc3cccc-2c13	n	85.5	77.5	100.9	n	n	56.5	98.2
CN1CCN(c2ccc(NC(=O)c3cc4ccccc4o3)cc2)CC1	n	n	n	n	n	n	x	x
